Out of some 360,000 compounds screened, about 8,200 (2.3%) were called active. The entries come from a sample that favours actives as a whole. Values without a mark were called inactive. Cut-off read from the data, not from the text of the source: active = inhibition above about 27%; inactive = the rest.

We go through 91 molecules from PubChem BioAssay AID588726 (The Scripps Research Institute Molecular Screening Center, 2011).

The target of this assay is Fructose-bisphosphate aldolase (Mycobacterium tuberculosis (strain ATCC 25618 / H37Rv)) (UniProt P9WQA3). The experiment in a line: Mtb FBA enzyme inhibitors, primary screen, biochemical, fluorescence, strain H37Rv (AID 588726).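 Note: 0% = vehicle and 100% = reference inhibitor.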 The following applies: purified M. tuberculosis FBA, fluorescence read-out, at 1 µM, hits give high values.
Chain of Fructose-bisphosphate aldolase (Mycobacterium tuberculosis (strain ATCC 25618 / H37Rv)) (P9WQA3 whole entry, looked up): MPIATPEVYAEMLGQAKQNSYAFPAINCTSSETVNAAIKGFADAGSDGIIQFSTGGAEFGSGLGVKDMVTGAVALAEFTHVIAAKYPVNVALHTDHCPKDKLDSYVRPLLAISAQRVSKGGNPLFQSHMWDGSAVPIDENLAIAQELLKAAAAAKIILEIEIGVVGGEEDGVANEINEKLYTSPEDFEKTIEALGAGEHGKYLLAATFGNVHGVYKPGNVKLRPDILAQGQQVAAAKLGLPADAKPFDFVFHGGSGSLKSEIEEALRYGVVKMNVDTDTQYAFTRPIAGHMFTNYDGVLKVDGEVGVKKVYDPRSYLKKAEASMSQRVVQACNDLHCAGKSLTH
Consider `COc1ccc(C(=O)NCCSc2ccccc2C)cc1`, for which the inhibition (commonly the change of the read-out against control, counted positive when it falls) was 0.09%.

Turning to `O=C(O[C@H]1[C@H](Cc2ccccc2)NS(=O)(=O)[C@H]2C[C@@H]3C=C[C@]12O3)c1ccc([N+](=O)[O-])cc1`, the inhibition is 1.68%.

On to `CCOC(=O)c1cc2c(=O)n3ccccc3nc2n(CC(C)C)c1=NC(=O)c1c(-c2c(F)cccc2Cl)noc1C`, for which the inhibition is 13.1%.

For the molecule `CC(C)c1ccc(/C=C/C(=O)NCCCN2CCOCC2)cc1`, the inhibition is 0.72%.

Turning to `COc1ccc(NC(=O)N2CCC(Cc3ccccc3)CC2)cc1`, the inhibition was 53.4% (active).

Turning to `O=C(Nc1nccs1)C1CCCN1S(=O)(=O)c1cccc2cccnc12` (stereo unspecified), the inhibition was -1.37%.

For `Cc1cccc(C)c1N1C(=O)CN(Cc2ccccc2)C1=S`, the inhibition was 3.51%.

Take `CN(C)CCCn1c(N)c(C#N)c2nc(C#N)c(C#N)nc21`: the inhibition is 61.1% (active).

For the molecule `COc1ccc(CCNC(=O)CCCCCNC(=O)N2CCn3c2nc2ccccc23)cc1OC`, the inhibition was -0.38%.

As for `COC(=O)c1ccc(C2C(Oc3ccccc3C)C(=O)N2CCc2ccc(OC)c(OC)c2)cc1` (stereo unspecified), the inhibition was -0.68%.

As for `c1ccc2cc(CCCc3cc4ccccc4cn3)ncc2c1`, the inhibition was 5.36%.

Take `COc1ccc2ccn(C)c2c1`: the inhibition is 0%.

As for `OC(c1ccc(Cl)c(F)c1)c1ncc(-c2ccccc2Cl)[nH]1` (stereo unspecified), the inhibition is -1.69%.

On to `COc1ccc(-c2nc3cc(C)ccn3c2NC2CCCCC2)cc1SC1CCCCC1`, for which the inhibition is 27.2% (active).

For `Cc1ccc(C)c(NC(=O)c2ccc(OC(=O)c3ccco3)cc2)c1`, the inhibition was 3.01%.

`Cc1cc(C(F)(F)F)c(C#N)c(SCC(=O)NC2CC2)n1`: the inhibition was 1.94%.

Turning to `Cc1cc(C)cc(NC(=O)N2CCC(NC(=O)c3ccc(F)cc3)CC2)c1`, the inhibition was -6.06%.

On to `COC(=O)c1ccc2nc(-c3cccc(Br)c3)c(Cc3ccc(OC)cc3C)n2c1`, for which the inhibition is 2.37%.

Consider `COC(=O)c1c(C(=O)OC)c(-c2cccc(C)c2)n2c1CS(=O)C2` (stereo unspecified), for which the inhibition was -0.62%.

Regarding `CCNC(=S)Nc1ccc2c(c1)c(=O)n(C)n2Cc1ccc(Cl)cc1`, the inhibition was 59.7% (active).

For the molecule `CC(C)n1c(-c2cccs2)nc2ccccc21`, the inhibition was 32.3% (active).

Turning to `COc1cc(/C=C/C(=O)O)cc(S(=O)(=O)Nc2ccccc2SC)c1OC`, the inhibition was -0.58%.

With `CC(C)(C)Nc1c(-c2cccs2)nc2ccccn12`, the inhibition was 76.1% (active).

For `C=CCn1cc(-c2cccc(C(F)(F)F)c2)cc(C#N)c1=O`, the inhibition was 47.4% (active).

`CC12CCC(C(=O)N(CCC#N)CCC#N)(CC1=O)C2(C)C` (stereo unspecified): the inhibition was 1.36%.

With `CCOc1ccc(S(=O)(=O)N2CCCC(C(=O)N3CCC(C(N)=O)CC3)C2)cc1Cl` (stereo unspecified), the inhibition was 2.08%.

Turning to `COc1ccc(NC(=O)c2cccc3c2C(=O)N(CC2CCCO2)C3)cc1OC` (stereo unspecified), the inhibition is -1.34%.

Consider `O=c1[nH]c(=O)n(Cc2ccco2)c2c1C(C(F)(F)F)(C(F)(F)F)N=C(c1ccco1)N2`, for which the inhibition is 1.76%.

In the case of `CCC(=O)c1ccc(OCC(=O)OCC(=O)N2CCc3ccccc3C2)cc1`, the inhibition was 6.24%.

In the case of `CNS(=O)(=O)c1cccc(C(=O)NC2CCCc3ccccc32)c1` (stereo unspecified), the inhibition is 5.34%.

`C[C@@H]1CN([C@H](C)CO)S(=O)(=O)c2ccc(C#CC3CCCCC3)cc2O[C@H]1CN(C)C(=O)Cc1ccncc1`: the inhibition was -2.18%.

For the molecule `CCOC(=O)N1CCN(C(=O)COc2ccc3oc4c(c3c2)CCCC4)CC1`, the inhibition is 0.5%.

Take `COc1ccc(CNC(=O)COC(=O)/C=C/c2ccc(S(=O)(=O)N3CCOCC3)cc2)cc1`: the inhibition is -5.75%.

Regarding `O=C(Nc1cccc2ccccc12)NC1CC1`, the inhibition is 9.02%.

Consider `Cc1ccccc1CSc1nnc(Cn2c(=O)sc3ccccc32)n1C`, for which the inhibition is 3.39%.

Take `COc1ccc(-c2oc3ncnc(NCCCO)c3c2-c2ccc(OC)cc2)cc1`: the inhibition is 58.3% (active).

`Brc1ccc(C2=CC(c3ccco3)n3ncnc3N2)cc1` (stereo unspecified): the inhibition is 31.5% (active).

Take `Cc1ccccc1OCC(=O)NNC(=O)c1ccc(-n2cncn2)c([N+](=O)[O-])c1`: the inhibition is -1.97%.

On to `CC(=O)N1C(=O)/C(=C2\SC(=S)N(NC(=O)c3ccc(O)cc3)C2=O)c2ccccc21`, for which the inhibition is 31.8% (active).

Regarding `COc1ccc(NC(=O)N2CCC3(CC2)OCCO3)c(OC)c1`, the inhibition is -0.76%.

On to `Cc1ccc2nc(-c3ccc(NC(=O)c4cccnc4)cc3)oc2c1`, for which the inhibition was -7.14%.

In the case of `Cc1ccc(NS(=O)(=O)c2cccs2)cc1S(=O)(=O)N1CCCCCC1`, the inhibition is -1.86%.

As for `O=C(Nc1ccc2nccnc2c1)c1ccco1`, the inhibition is 50.1% (active).

Turning to `CSCCC(NS(=O)(=O)c1ccc(C)cc1)C(=O)N1CCCC1` (stereo unspecified), the inhibition was -1.91%.

`CCCc1cc(=O)oc2c(C)c(OCC(=O)N3CCC(C(=O)O)CC3)ccc12`: the inhibition is 44.1% (active).

Consider `Cc1cccc(-c2cnc(C(O)c3cc(C)cc(C)c3)[nH]2)c1` (stereo unspecified), for which the inhibition is -2%.

`O=C(CN1C(=O)c2cccc3cccc(c23)C1=O)N1CCCCC1`: the inhibition is 31.8% (active).

In the case of `Cc1nc(C(=O)NCc2ccccc2)sc1C1(C)CC(c2cccnc2)=NO1` (stereo unspecified), the inhibition is -0.93%.

With `CCOC(=O)CN(C(=O)COc1nc(C)cc(C)c1C#N)c1ccc(Cl)cc1`, the inhibition is 0.17%.

Regarding `CCOC(=O)C1CN(S(=O)(=O)c2ccc(OC)cc2)c2cc(Cl)ccc2O1` (stereo unspecified), the inhibition was 2.59%.

Consider `O=C(NCCCN1CCCC1=O)c1ccc(S(=O)(=O)Nc2ccccc2)cc1`, for which the inhibition is -1.21%.

On to `O=C1N[C@@H](Cc2ccccc2)C(=O)N2[C@@H]3N(S(=O)(=O)c4ccc(F)cc4)c4ccccc4[C@]3(Br)C[C@@H]12`, for which the inhibition is -1.67%.

As to `COc1ccccc1C(=O)NCC(=O)NCCSc1ccc(Br)cc1`, the inhibition is -1.16%.

As for `CCOC(=O)CSc1nc2c(c(=O)n(Cc3ccccc3Cl)c(=O)n2C)n1C`, the inhibition is 88% (active).

Consider `CC1=CC=CN2C1=NC(=O)CC2(C)C(=O)N(CC(=O)NC1CCCC1)c1ccccc1C` (stereo unspecified), for which the inhibition was 164% (active).

Turning to `COc1ccc(OCCNC(=O)c2cc(C3CC3)nc3c2cnn3C(C)C)cc1`, the inhibition is 7.43%.

Turning to `COc1cccc(NC(=O)CN(C)CC(=O)Nc2ccc3c(c2)CCC3)c1`, the inhibition is 55.8% (active).

`CCN(C(=O)COC(=O)C1CCN(S(=O)(=O)c2ccc(C)c(C)c2)CC1)C1CCS(=O)(=O)C1` (stereo unspecified): the inhibition was 4.31%.

With `CCOC(=O)N1CCN(C(=O)c2cc3c(ccc4ccccc43)oc2=O)CC1`, the inhibition was 48.8% (active).

With `O=S(=O)(c1ccc(F)cc1)N1CCN(C(=S)NC2CCCC2)CC1`, the inhibition was 0.47%.

For `CN(C)/C=N/c1cc(=O)n(C)c(=O)n1CC1CC1`, the inhibition is -0.52%.

As for `CCc1cc(C(c2ccccc2OC)N2CCOCC2)c(NC(=O)c2ccccc2)s1` (stereo unspecified), the inhibition was -1.6%.

For `N#CC1(NC(=O)COc2ccc3oc4ccccc4c3c2)CCCCC1`, the inhibition is -0.49%.

Turning to `O=C(NCCc1ccccc1)c1c[nH]c2ccc(F)cc2c1=O`, the inhibition is -1.25%.

As for `Cc1nc2cccnc2nc1C`, the inhibition was -0.64%.

Turning to `CC(=O)Oc1c(C(=O)c2nnc(C)o2)c(=O)n(Cc2ccccc2)c2ccccc12`, the inhibition is 8.77%.

Consider `COc1ccc(CCNC(=O)C(=O)NCC2OCCN2S(=O)(=O)c2ccc(OC)c(C)c2)cc1` (stereo unspecified), for which the inhibition was -0.91%.

With `CCOc1ccc(S(=O)(=O)NCCC(=O)NCC2CCCO2)cc1` (stereo unspecified), the inhibition is -1.07%.

As for `O=C(NCCCN1CCCC1=O)C(=O)NCC1OCCN1S(=O)(=O)c1ccc(Br)cc1` (stereo unspecified), the inhibition is 6.34%.

For `CCc1ccccc1N1C(=O)C2C3CC(=O)C(c4ccccc43)C2C1=O` (stereo unspecified), the inhibition is 1.36%.

With `CCOC(=O)C1CCN(C(=O)C2CCCN(S(=O)(=O)c3ccc(OC)c(Cl)c3)C2)CC1` (stereo unspecified), the inhibition was 13.8%.

`O=C(COC(=O)CNS(=O)(=O)c1ccc(F)c(F)c1F)NC1CCCC1`: the inhibition is -3.58%.

Turning to `CC(Oc1ccc2c(-c3ccccc3)cc(=O)oc2c1)C(=O)NC(Cc1c[nH]c2ccccc12)C(=O)O` (stereo unspecified), the inhibition is -3.79%.

For `O=C(NCc1cccc(Cl)c1)C1CCN(c2nnc(N3CCCC3=O)s2)CC1`, the inhibition was -1.53%.

As to `COc1ccccc1CNC(=O)COC(=O)CNS(=O)(=O)c1ccc(NC(C)=O)cc1`, the inhibition was -1.17%.

For `Cc1cc(C)n(-c2nc(O)cc(=O)[nH]2)n1`, the inhibition was -2.32%.

As to `CCOC(=O)N1CCN(Cc2nc3cc(NC(=O)CC)ccc3n2CC)CC1`, the inhibition was 0.91%.

Consider `COc1ccccc1NC(=O)N(O)C1(C#N)CCCCC1`, for which the inhibition is 1.6%.

With `CN(C)CCNC(=O)c1ccc(Cl)c2cc3ccccc3nc12`, the inhibition was 9.35%.

Regarding `O=C(CCN1C(=O)C2C3CCC(C3)C2C1=O)Nc1ccc(Cl)cc1Cl` (stereo unspecified), the inhibition is 3.23%.

`CCOC(=O)c1cnc(COc2ccccc2Cl)[nH]c1=O`: the inhibition was 3.61%.

In the case of `CCSC1(SCC)N=C(N)C2(C#N)C(c3ccccc3)NC(C)=CC12C#N` (stereo unspecified), the inhibition was 4.9%.

Turning to `COc1ccc(-c2cc(=O)oc3cc(OCC(=O)N(C)C4CCS(=O)(=O)C4)ccc23)cc1` (stereo unspecified), the inhibition is 3.8%.

Consider `CN1CCN(Cc2ccc(OC(F)(F)F)cc2)CC1`, for which the inhibition is -3.02%.

As for `COc1ccc(-n2c(SCC(=O)Nc3ccc4c(c3)OCO4)nnc2C(C)N2CCCCC2)cc1` (stereo unspecified), the inhibition was 0.95%.

`CCCCC(CC(C)O)c1n[nH]c(=S)n1-c1ccccc1` (stereo unspecified): the inhibition is 2%.

As for `C/C(=N\NC(=S)NC(C)C)c1ccc(C(C)(C)C)cc1`, the inhibition was 2.12%.

With `Cc1cc(OCC(=O)Nc2nccs2)c2c(C)c(C)c(=O)oc2c1`, the inhibition was 5.31%.

Take `CCc1ccc(C(=O)NC(=S)Nc2ccccc2N2CCOCC2)cc1`: the inhibition was 0.12%.

As for `CSc1cccc(NC(=O)C2CCCN2S(=O)(=O)c2ccc3c(c2)CCC(=O)N3)c1` (stereo unspecified), the inhibition was 1.45%.

Regarding `CCOc1ccc(C(C)=O)cc1COC(=O)CN1C(=O)NC2(CCCC2)C1=O`, the inhibition was -0.88%.
